In all, about 190,000 compounds went through this assay and about 6,900 (3.6%) were called active. No stated cut-off is given here; in the data, active means inhibition above about 50%; inactive means the rest. This excerpt belongs to a sample that is enriched for actives.

Consider 26 compounds from PubChem BioAssay AID1671202 (University of Kansas High Throughput Screening Laboratory, 2021).

This experiment deals with Huntingtin (Homo sapiens) (UniProt P42858). Kind of experiment: mutant huntingtin-calmodulin interaction inhibitors – biochemical, AlphaScreen, primary screen (AID 1671202).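 Further: 0% = both proteins with DMSO and 100% = one protein alone.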 The note with it: AlphaScreen His-mHTT/GST-CaM binding, luminescence; at 15 µM, active compounds read high.
Chain of Huntingtin (Homo sapiens) (P42858 whole entry, looked up, stated change not applied): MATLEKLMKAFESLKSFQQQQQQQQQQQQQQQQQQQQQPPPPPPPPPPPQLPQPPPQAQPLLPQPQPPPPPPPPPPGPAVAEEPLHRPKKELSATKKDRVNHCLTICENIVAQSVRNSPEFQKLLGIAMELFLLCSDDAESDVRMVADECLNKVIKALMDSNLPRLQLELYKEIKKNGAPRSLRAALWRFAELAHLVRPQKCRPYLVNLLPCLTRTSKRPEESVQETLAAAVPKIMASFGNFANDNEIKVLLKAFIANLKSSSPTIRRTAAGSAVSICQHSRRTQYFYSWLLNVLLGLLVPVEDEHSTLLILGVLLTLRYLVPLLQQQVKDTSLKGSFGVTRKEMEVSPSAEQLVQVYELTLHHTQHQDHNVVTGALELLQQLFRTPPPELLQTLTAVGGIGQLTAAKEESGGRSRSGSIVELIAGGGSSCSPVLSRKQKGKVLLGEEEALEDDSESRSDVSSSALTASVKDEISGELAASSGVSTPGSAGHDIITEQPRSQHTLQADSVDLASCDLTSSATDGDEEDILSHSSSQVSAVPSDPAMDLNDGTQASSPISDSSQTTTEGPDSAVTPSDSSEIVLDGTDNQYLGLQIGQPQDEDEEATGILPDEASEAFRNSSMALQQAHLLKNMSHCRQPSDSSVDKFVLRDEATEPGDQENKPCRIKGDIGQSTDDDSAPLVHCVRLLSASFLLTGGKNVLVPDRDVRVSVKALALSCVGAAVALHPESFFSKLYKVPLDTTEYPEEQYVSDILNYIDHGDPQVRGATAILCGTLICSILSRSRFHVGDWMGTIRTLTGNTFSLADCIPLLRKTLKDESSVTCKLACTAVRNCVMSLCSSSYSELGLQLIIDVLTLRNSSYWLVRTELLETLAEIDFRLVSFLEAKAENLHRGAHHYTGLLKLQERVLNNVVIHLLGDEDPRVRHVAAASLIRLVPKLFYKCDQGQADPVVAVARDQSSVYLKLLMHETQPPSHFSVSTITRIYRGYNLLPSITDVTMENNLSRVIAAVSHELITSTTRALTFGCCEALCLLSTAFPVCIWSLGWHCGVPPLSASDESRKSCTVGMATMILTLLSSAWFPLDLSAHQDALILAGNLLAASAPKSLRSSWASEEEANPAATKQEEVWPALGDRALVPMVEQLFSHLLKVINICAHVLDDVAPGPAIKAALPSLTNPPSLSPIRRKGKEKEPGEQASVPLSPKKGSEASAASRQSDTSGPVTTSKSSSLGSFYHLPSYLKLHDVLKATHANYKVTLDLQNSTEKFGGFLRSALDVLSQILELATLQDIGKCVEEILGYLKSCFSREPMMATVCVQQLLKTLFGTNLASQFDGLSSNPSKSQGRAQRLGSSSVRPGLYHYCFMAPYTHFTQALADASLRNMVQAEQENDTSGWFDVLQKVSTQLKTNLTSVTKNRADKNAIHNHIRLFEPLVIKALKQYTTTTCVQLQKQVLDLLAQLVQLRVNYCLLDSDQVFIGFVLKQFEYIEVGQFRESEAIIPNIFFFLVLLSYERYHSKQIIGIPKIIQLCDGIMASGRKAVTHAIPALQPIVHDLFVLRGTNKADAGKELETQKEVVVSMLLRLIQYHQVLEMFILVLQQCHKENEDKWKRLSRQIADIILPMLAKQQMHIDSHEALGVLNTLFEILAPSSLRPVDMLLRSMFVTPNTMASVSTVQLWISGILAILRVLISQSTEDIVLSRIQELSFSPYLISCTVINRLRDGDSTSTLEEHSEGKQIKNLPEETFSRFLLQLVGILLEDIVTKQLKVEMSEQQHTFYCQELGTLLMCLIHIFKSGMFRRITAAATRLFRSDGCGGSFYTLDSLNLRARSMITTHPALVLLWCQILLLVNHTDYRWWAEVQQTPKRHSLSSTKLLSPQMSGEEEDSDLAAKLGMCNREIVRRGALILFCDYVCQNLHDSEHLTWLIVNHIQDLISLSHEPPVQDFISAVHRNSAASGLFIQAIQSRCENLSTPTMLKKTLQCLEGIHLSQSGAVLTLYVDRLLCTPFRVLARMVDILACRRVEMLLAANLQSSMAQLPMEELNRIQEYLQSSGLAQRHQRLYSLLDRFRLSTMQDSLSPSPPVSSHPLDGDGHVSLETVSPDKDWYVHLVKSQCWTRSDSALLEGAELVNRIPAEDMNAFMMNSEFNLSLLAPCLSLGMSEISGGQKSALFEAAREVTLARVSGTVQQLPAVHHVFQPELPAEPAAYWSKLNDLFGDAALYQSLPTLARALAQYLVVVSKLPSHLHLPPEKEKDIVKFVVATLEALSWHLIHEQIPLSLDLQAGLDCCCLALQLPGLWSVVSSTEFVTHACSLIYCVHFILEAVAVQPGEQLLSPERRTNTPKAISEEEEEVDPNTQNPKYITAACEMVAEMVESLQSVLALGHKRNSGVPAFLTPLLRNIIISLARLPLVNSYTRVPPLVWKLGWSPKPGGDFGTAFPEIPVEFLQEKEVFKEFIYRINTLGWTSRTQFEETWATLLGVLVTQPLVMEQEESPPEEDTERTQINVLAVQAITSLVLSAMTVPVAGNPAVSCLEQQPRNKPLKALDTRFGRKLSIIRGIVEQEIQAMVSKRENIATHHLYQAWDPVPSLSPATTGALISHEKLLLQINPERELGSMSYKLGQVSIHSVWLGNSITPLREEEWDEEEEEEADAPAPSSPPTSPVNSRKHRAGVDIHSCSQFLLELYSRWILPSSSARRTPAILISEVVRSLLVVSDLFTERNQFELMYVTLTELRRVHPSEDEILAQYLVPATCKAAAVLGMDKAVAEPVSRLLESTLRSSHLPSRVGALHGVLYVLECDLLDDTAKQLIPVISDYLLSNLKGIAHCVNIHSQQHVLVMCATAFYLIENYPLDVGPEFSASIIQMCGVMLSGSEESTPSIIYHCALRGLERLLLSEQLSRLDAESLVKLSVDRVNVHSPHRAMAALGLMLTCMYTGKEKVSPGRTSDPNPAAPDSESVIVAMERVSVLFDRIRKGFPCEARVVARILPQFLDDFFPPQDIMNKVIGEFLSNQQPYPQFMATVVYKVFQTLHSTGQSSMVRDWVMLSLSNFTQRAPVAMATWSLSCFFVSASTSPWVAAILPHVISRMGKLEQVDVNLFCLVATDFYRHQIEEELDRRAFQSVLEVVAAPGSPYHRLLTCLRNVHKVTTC
In the case of `O=C(Nc1ccccc1F)C1CC(=O)N(CCc2c[nH]c3ccc(F)cc23)C1` (stereo unspecified), the inhibition is 9.18% (inactive).
With `Cc1ccc(Cl)cc1N1CCN(C(=O)Cn2nc(C(F)(F)F)c(Br)c2C)CC1`, the inhibition is -5% (inactive).
As for `O=C(COc1ccc(Br)cc1)Nc1ccccc1C(F)(F)F`, the inhibition was -57% (inactive).
To `COc1ccc(-c2cn3ccn(-c4ccc(F)c(Cl)c4)c(=O)c3n2)cc1OC` belongs -2.4% (inactive); to `CCOc1cccc2c1OC(c1cccc(OC)c1OC)N1N=C(c3ccc(C)o3)CC21` (stereo unspecified), 67% (active).
As to `O=C(Cc1ccc2c(c1)OCO2)N1CCC(Oc2nc3ccccc3s2)CC1`, the inhibition was 61.1% (active).
`O=C1CSC(c2cccc([N+](=O)[O-])c2)N1c1cc(Cl)ccc1O` (stereo unspecified): the inhibition was 8% (inactive).
For the compound `CC1(C)CC(=O)C2=C(C1)Nc1ccc3ncccc3c1C2c1ccccc1C(F)(F)F` (stereo unspecified), the inhibition is 4% (inactive).
As for `CN1CCN(CC(=O)Nc2c3c(nc4ccccc24)N(c2ccccc2)CC3)CC1`, the inhibition was -4% (inactive).
The same measure for `CCCC(=O)N1CCN(c2nc3c(s2)c(C)nn3-c2ccc(F)cc2)CC1`: 0.3% (inactive); for `Cc1cc(NC(=O)N2CC3CCCN3c3ccccc32)ccc1Br` (stereo unspecified): 87% (active).
As for `CCCC(=O)N1CCC2(C1)C(=O)Nc1ccccc12` (stereo unspecified), the inhibition was 0.5% (inactive).
For `CCCCN(C)C(=O)C1CCCN(c2ncccc2-c2noc(C3CCC3)n2)C1` (stereo unspecified), the inhibition was 23.9% (inactive).
To `Cc1ccnc(NC(c2ccc(O)cc2)c2ccc3ccc(C)nc3c2O)c1` (stereo unspecified) belongs 98% (active).
For `Cc1cc(C)cc(NC(=O)NC2CCN(c3ccccc3)C2=O)c1` (stereo unspecified), the inhibition is -6.4% (inactive).
Turning to `O=[N+]([O-])c1ccc(CN2CC(N3CC=CC3)CS2(=O)=O)cc1` (stereo unspecified), the inhibition was -3% (inactive).
For the compound `COc1cc(OC)cc(C(=O)N2CCc3c(c(C(=O)NCc4cccc(C)c4)nn3C)C2)c1`, the inhibition is 40.8% (inactive).
On to `COc1ccccc1N1CCN(C(=O)c2cc(-c3ccc(Cl)c(Cl)c3)on2)CC1`, for which the inhibition was -3% (inactive).
The same measure for `COc1cc([N+](=O)[O-])ccc1N=Cc1c(C)[nH]n(-c2ccccc2C)c1=O`: 57% (active); for `Cc1n[nH]c(C)c1S(=O)(=O)N1CCC(C(=O)Nc2ccc(Br)cc2)CC1`: -8% (inactive).
To `COCCN1CCC(N2CCCN(C(=O)c3ccc(C)c(F)c3)CC2)C1=O` (stereo unspecified) belongs 7.8% (inactive).
`Cc1ccc(C)c(NC(=O)c2cc3n(n2)CCCN(Cc2ccccc2)C3=O)c1`: the inhibition was -4.93% (inactive).
Take `CCOc1ccc(-n2c(SCC(=O)NC3CCCCC3)nc3n[nH]c(C)c3c2=N)cc1`: the inhibition is 10% (inactive).
As to `CCOC(=O)C1CCN(C(=O)C2CCc3sc(C(=O)N4CCCCC4)cc3C2)CC1` (stereo unspecified), the inhibition is 4.24% (inactive).
On to `O=C(C1CCCN(Cc2c[nH]c3ccccc23)C1)N1CCCCCC1` (stereo unspecified), for which the inhibition was 11.1% (inactive).
Regarding `CC(=O)NCCN1C(=O)C(=O)C(=C(O)c2ccc(Cl)cc2)C1c1ccc(Br)cc1` (stereo unspecified), the inhibition is -0.6% (inactive).

One may read the inhibition as the change of the read-out against control, counted positive when it falls.
